Pf Dd2 inh = qHTS Primary assay for Inhibitors of Plasmodium falciparum Dd2 growth in vitro | P. falciparum Dd2 growth, SYBR Green, 72 h | 120,000 tested, 4.3% active | Potency, µM (highest dose often 28.9 µM), for the others: top-dose activity, negative = inhibition, actives largely listed as inhibitors; active = well fitted inhibition curve with a large enough effect;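 also: plate controls were DMSO vehicle for no effect and reference drug for full effect; nearly all actives have a fitted effect of over 65% in size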
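Readout: SYBR Green fluorescence, 485 nm excitation, 535 nm emission, after ~16 h lysis at 37C. Before that, Dd2-infected red cells (2.5% hematocrit) grew 72 h with compound, 29 uM top final concentration.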
* marks the source's active call; other numbers are inactive results; i = inactive; [ ] = remark or other dose. The sample as a whole holds a higher share of hits than the screen did. Potency is read from the fitted curve at half-maximal effect.

SMILES	Pf Dd2 inh
O=C1CC(c2ccccc2)N(C(=O)C2CCCC2)CCCCCCN1 (configuration not stated)	-8%
COCCNC(=O)c1ccc(OC2CCN(Cc3ccc(C)s3)CC2)c(Cl)c1	6.3µM*
CC(C)(C)CN1CCOC[C@H]1c1ncc(-c2ccc(F)cc2F)[nH]1	i
COCC(=O)N1CCCC(C(=O)NCc2nncn2C2CCCCC2)C1 (configuration not stated)	-20%
CCOC(=O)N1CCN(Cc2nc(-c3ccc(C)s3)oc2C)CC1	-38%
O=C(NC1C[C@H]2CC[C@@H](C1)N2S(=O)(=O)c1ccc(Cl)s1)c1ccncc1 (some centres not stated)	1%
O=C1[C@@H]2C[C@@H](CN2C(=O)c2ccccc2)Oc2ccccc2N1Cc1ccccc1	-12%[44.1 µM]
COC1CCC12CCN(C(=O)NC(C)(C)C)CC2 (configuration not stated)	7%
CN1CCC(OC2CCN(C(=O)C3CC3)CC2)CC1	-22%
O=C1CCN(S(=O)(=O)c2ccccc2)CCCNCCN1	1%
CCC(=O)N1CCc2cc(Br)cc(S(=O)(=O)N3CCCC(C(=O)Nc4cccc(F)c4)C3)c21 (configuration not stated)	3.5µM*
COc1ccc(CNC(=O)c2ccc(NC(=O)N3CCCCc4ccccc43)cc2)cc1	-23%
CNC(=O)CCn1ncc2cc(OCc3ccccc3-c3cccc(OC)c3)ccc21	-4%[44.1 µM]
COc1ccc(-c2noc([C@@H]3C[C@H](NCc4ccc(N(C)C)cc4)CN3C)n2)cc1	13µM*
CNC(=O)C1(N2CCC[C@H]2C(=O)N2CCCCCC2)COC1	40%[44.1 µM]
Cc1ccc(Oc2c(C(F)(F)F)oc3c(CN4CCC(C)CC4)c(O)ccc3c2=O)cc1	1µM*
COc1cccc(CN2C(=O)OC3(CCN(C(=O)Cc4cccc(F)c4)CC3)C2(C)c2cccnc2)c1 (configuration not stated)	i
CC1=NS(=O)(=O)N(C)C=C1C(=O)OCc1nc(-c2cccc(Cl)c2)no1	100%
Cc1ccccc1-c1cnc2[nH]cc(CC(=O)Nc3ccccc3)c2c1	i
COc1cccc(S(=O)(=O)N2CC(n3cc(C(=O)NCc4ccncc4)nn3)C2)c1	4%
COC(=O)c1c(NC(=O)COc2cc(C)c(Cl)c(C)c2)sc2c1CCCC2	3%
Cc1ccccc1Cn1c2ccccc2c2cnn(CC(=O)NCc3ccccn3)c(=O)c21	0%
Cn1nccc1CN1CCC2(CC1)CN[S+](=O)([O-])c1ccccc1N2	0%
CN(Cc1cn(C)c2ccccc12)C1CCc2nn(CC3CC3)c(=O)n2CC1 (configuration not stated)	5µM*
O=C(NCc1ccc(F)cc1)C1CCc2nnc(-c3ccc(Cl)nc3)n21 (configuration not stated)	7.1µM*
SMILES	Pf Dd2 inh
OC(c1cccc(C(F)(F)F)c1)c1nc(Nc2cccc(Cl)c2)n[nH]1 (configuration not stated)	7.9µM*
CN1CCCCC12Cc1ccccc1CN(C(=O)c1ccccc1)C2 (configuration not stated)	8.9µM*
NCc1ccccc1-c1nc2c([nH]1)CCNC2C(=O)O (configuration not stated)	3%
Cc1ccc(C2=NC3(CCN(C(=O)c4ccoc4)CC3)ON2)cc1	-8%
Cc1cc2nn(-c3ccccc3)nc2cc1NC(=O)c1cccc2c(Cl)cccc12	46%
O=C(CN1C(=O)C2(SCC(=O)N2c2cccc(Cl)c2)c2ccccc21)NCc1ccccc1 (configuration not stated)	11µM*
O=C(c1cscn1)N1CCC2(CC1)CN(c1ccncn1)CC2CO (configuration not stated)	25%
O=C(NC(C(=O)NCc1ccco1)C1CCN(C(=O)C2CC2)CC1)c1ccccc1 (configuration not stated)	10%
Fc1ccc(-c2noc(-c3ncn4c3COC(c3ccccc3Cl)C4)n2)cc1 (configuration not stated)	-21%
Cc1ccccc1C(=O)NC1CCN(c2cc(C(F)(F)F)ncn2)CC1	-23%
CN(C)C(=O)CN1CCCC(CO)(CC2CC2)C1 (configuration not stated)	-20%
Cc1cnc(-c2ccccc2)n1CCNC(=O)c1cccn1C	i
CC(=O)NCCC(=O)N1Cc2ccccc2CC2(CCCN2CCc2ccc(C)cc2)C1 (configuration not stated)	8.9µM*
CCC(CC)NC(=O)C1(CCO)CC12CCOCC2 (configuration not stated)	4%
CC(C)c1ccc(N2C(=O)N[C@@H]3CCN(C(=O)CC4(CC(=O)O)CCCC4)[C@@H]3C2=O)cc1	-18%
CC(C)Cc1cnc(-c2ccccc2)[nH]1	16µM*
CCCc1cc(=O)oc2c3c(ccc12)OCN(Cc1ccc(OC)cc1)C3	10µM*
Cc1c(-c2ccc(F)cc2)[nH]c2ccc(CNCc3cnn(C)c3)cc12	i
O=C(CC(c1ccccc1)c1ccccc1Cl)N(Cc1cccnc1)C1CC1 (configuration not stated)	13µM*
Cn1cnc(S(=O)(=O)N2CCCC(c3[nH]ccc3C(N)=O)C2)c1 (configuration not stated)	58%
COc1ccc(-c2nc(C3CC(=O)N(c4ccc(C)cc4)C3)no2)c(OC)n1 (configuration not stated)	74%
COc1ccc(Cl)cc1-n1c(/C=C/c2cccc3ccccc23)nc2ccccc2c1=O	9%
O=C(c1ccncc1)N1CC2CCC(C1)N2Cc1cccc(-c2ccc(F)cc2F)c1	-9%
Cc1ccc(-c2nc3ccccc3[nH]2)cc1NC(=O)COc1cccc(C)c1C	7.1µM*
Cc1cccc2c1nc1n2[C@@H](CNC2CCCCC2)COC1	i
SMILES	Pf Dd2 inh
CC(C)Oc1cccc2c1c(NC(=O)C1CC(=O)N(C)C1)nn2Cc1ccccc1 (configuration not stated)	-11%
COc1ccccc1CN1COc2ccc3c(oc(=O)c4ccccc43)c2C1	0.56µM*
O=C1CC2(CCN(C(=O)c3ccc(C(F)(F)F)cc3)CC2)Oc2cc(Cl)ccc21	-4%
CC(C)CC(=O)N1C[C@@H](Oc2cccnc2)C[C@H]1C(=O)NC1CC1	38%
CCNC(=O)NC[C@H]1O[C@H](Cc2cc(C(C)(C)C)on2)CC[C@@H]1O	22%[44.1 µM]
O=C(C1CCCCC1)N1CCC2(CN[S+](=O)([O-])c3cnccc3O2)C1 (configuration not stated)	20%
CCCCN(C)C(=O)c1cccc2c1CCN2C(=O)Nc1ccc(OC)cc1	14µM*
O=C(Cc1c(F)cccc1Cl)Nc1ccc2ncnc(N3CCCC3)c2c1	-20%
O=C(Cc1cccs1)N1CC[C@H]2COC(=O)N2c2cc(F)ccc2C1	-11%[44.1 µM]
CCc1ccc(C(=O)N2CCN(C(=O)c3nnn4c3COC(c3ccc(Cl)cc3)C4)CC2)cc1 (configuration not stated)	i
CCCc1nnc([C@H]2CCN(Cc3ccc(NC(C)=O)cc3)C2)o1	i
COc1ccc(C)cc1NC(=O)N1CC(c2nnc(-c3ccncc3)o2)C2(CCOCC2)C1 (configuration not stated)	-2%
O=C(Nc1ccc(Oc2ccccc2)cc1)O[C@@H]1CO[C@H]2[C@@H]1OC[C@@H]2NS(=O)(=O)c1ccc(Cl)cc1	i
CC(C)C[C@@H]1N[C@H](C(=O)N2CCCC2)Cc2c[nH]c3cccc1c23	-18%[44.1 µM]
COc1ccc(OCC(=O)NCc2ccc3c(c2)CCN3C(=O)c2ccccc2)cc1	-4%
COc1cc2c(cc1OC)C(CNC(=O)CC(C)C)N(C(=O)NC(C)C)CC2 (configuration not stated)	i
COc1cc(C)c2c(c1C)C[C@H]([C@H](C)C(=O)O)CC2	-13%[44.1 µM]
COc1ccc2[nH]cc(CCNC(=O)CN3CCCc4nc(C5CC5)ncc4C3=O)c2c1	i
CCCCCN1C(C(=O)c2ccccc2)=C(NC(=O)c2ccc(OC)c(OC)c2)c2ccccc2S1(=O)=O	89%

Screens (PubChem BioAssay)
